Measured values published in the supplement of paper PMC4206461.

System: Pseudomonas aeruginosa PA14 dppBCDF deletion mutant
Assay: respiration area under curve with compound as sole nitrogen source, 24 h (OmniLog AUC (arbitrary units)); higher = more respiration / better utilisation as nitrogen source, active = 2000 or more; extreme values may be limits of the assay
Protocol: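 Biolog Phenotype MicroArray plates PM6-PM8: each di/tripeptide is the sole nitrogen source. Tetrazolium reduction was read in the OmniLog every 15 min for 24 h at 37°C and summarised as area under the respiration curve (arbitrary units). Values below 2000 count as no respiration. Strain is the dipeptide ABC transporter deletion mutant.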

Respiration area under curve, active:
C[C@H](N)C(=O)N[C@@H](CCC(=O)O)C(=O)O (plate: PM6) 3750
NC(N)=NCCC[C@H](N)C(=O)N[C@@H](Cc1c[nH]c2ccccc12)C(=O)O (plate: PM6) 7640
C[C@H](N)C(=O)N[C@@H](Cc1ccccc1)C(=O)O (plate: PM6) 5070
CC[C@H](C)[C@H](NC(=O)[C@@H](N)Cc1ccc(O)cc1)C(=O)O (plate: PM8) 5950
NC(N)=NCCC[C@H](N)C(=O)N[C@@H](Cc1ccc(O)cc1)C(=O)O (plate: PM6) 8750
C[C@@H](O)[C@H](N)C(=O)N[C@@H](CCCN=C(N)N)C(=O)O (plate: PM7) 13800
CC(C)C[C@H](NC(=O)[C@@H](N)CO)C(=O)O (plate: PM7) 3310
CC(C)C[C@H](N)C(=O)N[C@@H](CCCN=C(N)N)C(=O)O (plate: PM6) 8540
CSCC[C@H](N)C(=O)N[C@@H](CCC(N)=O)C(=O)O (plate: PM7) 3640
CC(C)C[C@H](N)C(=O)N[C@@H](C)C(=O)O (plate: PM6) 7270
NCC(=O)N[C@@H](CC(N)=O)C(=O)O (plate: PM8) 13800
C[C@H](N)C(=O)NCC(=O)O (plate: PM6) 3630

Respiration area under curve, inactive:
C[C@H](NC(=O)[C@@H](N)Cc1c[nH]c2ccccc12)C(=O)O (plate: PM7) 744
CC[C@H](C)[C@H](NC(=O)CN)C(=O)O (plate: PM8) 1250
CC[C@H](C)[C@H](N)C(=O)N[C@@H](Cc1ccccc1)C(=O)O (plate: PM6) 52.2
CSCC[C@H](N)C(=O)N[C@@H](Cc1ccccc1)C(=O)O (plate: PM7) 85
CC(C)[C@H](NC(=O)[C@@H](N)Cc1c[nH]c2ccccc12)C(=O)O (plate: PM8) 0
CC(C)[C@H](N)C(=O)NCC(=O)O (plate: PM7) 47.8
CC(C)[C@H](NC(=O)[C@H](C)N)C(=O)O (plate: PM8) 700
O=C(O)[C@H](CO)NC(=O)[C@@H]1CCCN1 (plate: PM8) 1290
C[C@H](NC(=O)CN)C(=O)O (plate: PM6) 48.2
CC(C)C[C@H](N)C(=O)N[C@H](CC(C)C)C(=O)O (plate: PM8) 0
CSCC[C@H](N)C(=O)N1CCC[C@H]1C(=O)O (plate: PM7) 0
N[C@@H](Cc1ccccc1)C(=O)N[C@@H](CC(=O)O)C(=O)O (plate: PM8) 0
CC(C)C[C@H](NC(=O)[C@@H](N)[C@@H](C)O)C(=O)O (plate: PM7) 1070
CSCC[C@H](NC(=O)[C@@H](N)Cc1ccccc1)C(=O)O (plate: PM8) 269
NCC(=O)NCC(=O)O (plate: PM6) 98.5
N[C@@H](Cc1c[nH]c2ccccc12)C(=O)N[C@@H](CO)C(=O)O (plate: PM7) 106
C[C@@H](O)[C@H](N)C(=O)N[C@@H](Cc1ccccc1)C(=O)O (plate: PM8) 274
CC[C@H](C)[C@H](N)C(=O)NCC(=O)O (plate: PM6) 0
N[C@@H](Cc1ccccc1)C(=O)N1CCC[C@H]1C(=O)O (plate: PM7) 1.5
N[C@@H](Cc1c[nH]c2ccccc12)C(=O)N[C@@H](CCC(=O)O)C(=O)O (plate: PM7) 0
CC(C)C[C@H](NC(=O)[C@@H](N)Cc1c[nH]c2ccccc12)C(=O)O (plate: PM7) 1830
CC(C)[C@H](N)C(=O)N[C@@H](C)C(=O)O (plate: PM8) 207
CC(C)CC(N)C(=O)NC(CC(=O)O)C(=O)O (stereo not given) (plate: PM6) 735
CC(C)[C@@H](NC(=O)CN)C(=O)O (plate: PM8) 0
O=C(O)[C@@H]1C[C@@H](O)CN1C(=O)[C@@H]1CCCN1 (plate: PM7) 0
N[C@@H](CC(=O)O)C(=O)N[C@@H](Cc1c[nH]c2ccccc12)C(=O)O (plate: PM6) 1260
C[C@H](NC(=O)[C@@H](N)CCC(=O)O)C(=O)O (plate: PM8) 51.5
CC(C)C(N)C(=O)NC(CO)C(=O)O (stereo not given) (plate: PM8) 844
